For some of these results: Measured potencies and affinities stand elsewhere.

Holding throughout (parameters): scale not given: direction of the effect not stated beside the values
Assay [1] deals with Protein translocase subunit SecA (Escherichia coli (strain K12)) (UniProt P10408). In words: Assay to Identify E. coli SecA ATPase Inhibitors. The assay is classed as functional. Particulars: 30 µM.
Assay [2] deals with T1, Ubiquitin-activating enzyme e1, putative (Leishmania donovani (strain BPK282A1)) (UniProt E9BSI1).
T1 sequence (whole entry): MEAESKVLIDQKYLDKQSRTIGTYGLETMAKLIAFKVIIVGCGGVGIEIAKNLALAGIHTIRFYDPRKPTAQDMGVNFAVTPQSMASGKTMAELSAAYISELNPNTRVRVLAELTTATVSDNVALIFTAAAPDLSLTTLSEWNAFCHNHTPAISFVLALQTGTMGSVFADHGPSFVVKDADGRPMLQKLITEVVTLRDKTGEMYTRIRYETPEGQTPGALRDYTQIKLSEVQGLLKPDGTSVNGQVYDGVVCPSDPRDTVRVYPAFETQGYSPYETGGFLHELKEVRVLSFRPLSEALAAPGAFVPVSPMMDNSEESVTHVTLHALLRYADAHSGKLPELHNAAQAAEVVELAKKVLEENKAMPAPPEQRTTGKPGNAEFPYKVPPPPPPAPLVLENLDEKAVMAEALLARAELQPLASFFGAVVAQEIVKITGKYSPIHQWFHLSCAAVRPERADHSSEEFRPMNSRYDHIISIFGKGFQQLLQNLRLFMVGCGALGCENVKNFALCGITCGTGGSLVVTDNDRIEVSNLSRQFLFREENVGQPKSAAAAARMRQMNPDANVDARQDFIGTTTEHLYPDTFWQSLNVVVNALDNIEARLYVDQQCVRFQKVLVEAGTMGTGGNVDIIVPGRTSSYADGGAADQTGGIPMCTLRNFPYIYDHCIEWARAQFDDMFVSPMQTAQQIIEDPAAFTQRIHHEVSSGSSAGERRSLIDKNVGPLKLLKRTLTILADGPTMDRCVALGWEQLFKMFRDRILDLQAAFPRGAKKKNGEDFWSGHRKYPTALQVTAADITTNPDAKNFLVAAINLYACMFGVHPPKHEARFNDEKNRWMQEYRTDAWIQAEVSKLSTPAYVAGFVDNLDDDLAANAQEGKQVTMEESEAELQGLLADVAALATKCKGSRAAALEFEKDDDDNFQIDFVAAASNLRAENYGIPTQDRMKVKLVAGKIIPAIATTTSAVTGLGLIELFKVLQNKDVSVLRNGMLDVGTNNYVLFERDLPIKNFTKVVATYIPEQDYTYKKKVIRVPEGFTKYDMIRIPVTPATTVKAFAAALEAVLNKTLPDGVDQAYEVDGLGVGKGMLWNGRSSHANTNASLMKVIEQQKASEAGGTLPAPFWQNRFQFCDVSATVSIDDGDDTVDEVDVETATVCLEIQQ
In words: Leishmania donovani Ubiquitin Activating Enzyme (LdE1). Format: functional. The settings on record: 30 µM.

Assay [3] deals with AMP-activated protein kinase, AMPK (Homo sapiens) (UniProt P54646+O43741+P54619+Q9UGJ0+Q9Y478+Q13131+Q9UGI9). In words: AMP-dependent Kinase enzyme assay. An in vitro enzyme assay that detects ADP turnover that is directly proportional to AMPK activity. This uses naive AMPK that is activated during the assay with MK-8722. Format: functional. The settings on record: 30 µM.
The target of assay [4] is Sialic acid-binding Ig-like lectin 9 (Homo sapiens) (UniProt Q9Y336). In words: Hs-Siglec9 ALPHAscreen SOP 20170721. Particulars: 10 µM.
Sialic acid-binding Ig-like lectin 9 (Homo sapiens), sequence (Q9Y336 whole entry): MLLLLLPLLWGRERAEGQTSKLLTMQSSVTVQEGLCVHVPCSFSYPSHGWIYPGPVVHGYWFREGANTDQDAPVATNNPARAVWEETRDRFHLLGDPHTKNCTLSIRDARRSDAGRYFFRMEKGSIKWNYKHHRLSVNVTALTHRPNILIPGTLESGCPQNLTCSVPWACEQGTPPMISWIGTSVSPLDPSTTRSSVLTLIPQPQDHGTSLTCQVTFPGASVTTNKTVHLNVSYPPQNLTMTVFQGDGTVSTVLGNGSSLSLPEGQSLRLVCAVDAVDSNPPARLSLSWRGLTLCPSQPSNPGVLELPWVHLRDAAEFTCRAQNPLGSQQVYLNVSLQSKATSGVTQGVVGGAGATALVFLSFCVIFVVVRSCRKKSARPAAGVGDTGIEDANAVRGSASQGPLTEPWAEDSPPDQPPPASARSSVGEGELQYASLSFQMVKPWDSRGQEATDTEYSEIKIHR
Another assay concerns Trypanosoma cruzi. The assay can be described thus: Trypanosoma cruzi phosphomannomutase and mannose-1-phosphate guanylyltransferase assay. Format: functional. Particulars: 10 µM.
In assay [5] the target is T2, Arginase-2, mitochondrial (Homo sapiens) (UniProt P78540).
T2 sequence (whole entry): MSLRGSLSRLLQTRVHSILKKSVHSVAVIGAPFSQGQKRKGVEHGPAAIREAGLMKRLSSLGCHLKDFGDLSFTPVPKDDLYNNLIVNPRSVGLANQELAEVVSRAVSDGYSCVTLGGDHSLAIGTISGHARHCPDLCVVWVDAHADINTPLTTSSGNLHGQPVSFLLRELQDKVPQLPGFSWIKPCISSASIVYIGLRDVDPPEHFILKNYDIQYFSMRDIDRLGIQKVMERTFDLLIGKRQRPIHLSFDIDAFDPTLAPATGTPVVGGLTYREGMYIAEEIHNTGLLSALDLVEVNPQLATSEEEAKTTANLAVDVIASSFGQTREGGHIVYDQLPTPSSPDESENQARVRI
The assay can be described thus: in vitro enzyme assay to detect the production of urea directly proportional to the activity of Arginase II. Also: in the data most compounds retested in dose-response had high values. Format: functional. Particulars: 33.3 µM.

Assay [6] addresses T3, Proteasome subunit beta (Trypanosoma cruzi) (UniProt O96673).
T3 sequence (whole entry): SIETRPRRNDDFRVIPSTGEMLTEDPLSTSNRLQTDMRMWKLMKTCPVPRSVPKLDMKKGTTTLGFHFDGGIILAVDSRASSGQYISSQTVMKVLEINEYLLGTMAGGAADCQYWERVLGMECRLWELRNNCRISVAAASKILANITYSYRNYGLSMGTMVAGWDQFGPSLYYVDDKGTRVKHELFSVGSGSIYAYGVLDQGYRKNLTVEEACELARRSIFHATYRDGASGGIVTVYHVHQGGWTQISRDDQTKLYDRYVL
The assay can be described thus: Trypanosoma cruzi proteasome chymotrypsin-like activity (TcProtChymo) assay. Also: in the data most compounds retested in dose-response had high values. Format: functional. The settings on record: 9.37 µM.

The species named for the next assay is Homo sapiens. The assay can be described thus: To identify inhibition of the IFN signalling (Jak-Stat) pathway via expression of an eGFP reporter gene under the control of an IFN-stimulated response element (ISRE) containing MxA promoter. The assay is classed as functional. The settings on record: 30 µM.
For assay [7], the target named is T4, Tyrosyl-tRNA synthetase, putative (Trypanosoma cruzi (strain CL Brener)) (UniProt Q4DSP6).
T4 sequence (whole entry): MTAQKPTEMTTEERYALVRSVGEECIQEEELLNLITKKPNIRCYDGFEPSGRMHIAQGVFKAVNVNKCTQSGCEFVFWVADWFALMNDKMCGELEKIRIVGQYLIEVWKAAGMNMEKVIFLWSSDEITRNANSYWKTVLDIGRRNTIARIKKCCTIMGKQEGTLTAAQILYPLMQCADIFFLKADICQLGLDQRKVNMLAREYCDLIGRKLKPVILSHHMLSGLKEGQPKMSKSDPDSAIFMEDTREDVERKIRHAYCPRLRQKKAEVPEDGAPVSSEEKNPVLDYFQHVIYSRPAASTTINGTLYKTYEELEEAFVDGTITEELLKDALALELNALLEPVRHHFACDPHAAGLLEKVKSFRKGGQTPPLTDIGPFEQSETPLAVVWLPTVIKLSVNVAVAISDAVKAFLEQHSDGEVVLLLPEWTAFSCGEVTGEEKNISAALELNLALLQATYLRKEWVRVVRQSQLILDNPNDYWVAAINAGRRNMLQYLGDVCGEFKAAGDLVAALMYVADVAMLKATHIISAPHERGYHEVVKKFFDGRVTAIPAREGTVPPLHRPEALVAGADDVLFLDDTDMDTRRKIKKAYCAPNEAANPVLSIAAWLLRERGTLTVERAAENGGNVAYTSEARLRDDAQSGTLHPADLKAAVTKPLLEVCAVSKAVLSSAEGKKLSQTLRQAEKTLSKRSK
In words: Trypanosoma cruzi tyrosyl tRNA synthetase (TcYRS) _High Tyrosine SOP. Also: in the data most compounds retested in dose-response had high values. Format: functional. The settings on record: 30 µM.

In assay [8] the target is T4, Tyrosyl-tRNA synthetase, putative (Trypanosoma cruzi (strain CL Brener)). The assay can be described thus: Trypanosoma cruzi tyrosyl tRNA synthetase (TcYRS) SOP. Format: functional. The settings on record: 30 µM.
Assay [9] deals with Chromo domain-containing protein 1 (Saccharomyces cerevisiae (strain ATCC 204508 / S288c) (Baker's yeast)) (UniProt P32657). In words: ScCHD-1 Enzyme Inhibition Assay. Also: in the data most compounds retested in dose-response had high values. Format: functional. The settings on record: 30 µM.
Chromo domain-containing protein 1 (Saccharomyces cerevisiae (strain ATCC 204508 / S288c) (Baker's yeast)), sequence (P32657 whole entry, the tested form may be a part): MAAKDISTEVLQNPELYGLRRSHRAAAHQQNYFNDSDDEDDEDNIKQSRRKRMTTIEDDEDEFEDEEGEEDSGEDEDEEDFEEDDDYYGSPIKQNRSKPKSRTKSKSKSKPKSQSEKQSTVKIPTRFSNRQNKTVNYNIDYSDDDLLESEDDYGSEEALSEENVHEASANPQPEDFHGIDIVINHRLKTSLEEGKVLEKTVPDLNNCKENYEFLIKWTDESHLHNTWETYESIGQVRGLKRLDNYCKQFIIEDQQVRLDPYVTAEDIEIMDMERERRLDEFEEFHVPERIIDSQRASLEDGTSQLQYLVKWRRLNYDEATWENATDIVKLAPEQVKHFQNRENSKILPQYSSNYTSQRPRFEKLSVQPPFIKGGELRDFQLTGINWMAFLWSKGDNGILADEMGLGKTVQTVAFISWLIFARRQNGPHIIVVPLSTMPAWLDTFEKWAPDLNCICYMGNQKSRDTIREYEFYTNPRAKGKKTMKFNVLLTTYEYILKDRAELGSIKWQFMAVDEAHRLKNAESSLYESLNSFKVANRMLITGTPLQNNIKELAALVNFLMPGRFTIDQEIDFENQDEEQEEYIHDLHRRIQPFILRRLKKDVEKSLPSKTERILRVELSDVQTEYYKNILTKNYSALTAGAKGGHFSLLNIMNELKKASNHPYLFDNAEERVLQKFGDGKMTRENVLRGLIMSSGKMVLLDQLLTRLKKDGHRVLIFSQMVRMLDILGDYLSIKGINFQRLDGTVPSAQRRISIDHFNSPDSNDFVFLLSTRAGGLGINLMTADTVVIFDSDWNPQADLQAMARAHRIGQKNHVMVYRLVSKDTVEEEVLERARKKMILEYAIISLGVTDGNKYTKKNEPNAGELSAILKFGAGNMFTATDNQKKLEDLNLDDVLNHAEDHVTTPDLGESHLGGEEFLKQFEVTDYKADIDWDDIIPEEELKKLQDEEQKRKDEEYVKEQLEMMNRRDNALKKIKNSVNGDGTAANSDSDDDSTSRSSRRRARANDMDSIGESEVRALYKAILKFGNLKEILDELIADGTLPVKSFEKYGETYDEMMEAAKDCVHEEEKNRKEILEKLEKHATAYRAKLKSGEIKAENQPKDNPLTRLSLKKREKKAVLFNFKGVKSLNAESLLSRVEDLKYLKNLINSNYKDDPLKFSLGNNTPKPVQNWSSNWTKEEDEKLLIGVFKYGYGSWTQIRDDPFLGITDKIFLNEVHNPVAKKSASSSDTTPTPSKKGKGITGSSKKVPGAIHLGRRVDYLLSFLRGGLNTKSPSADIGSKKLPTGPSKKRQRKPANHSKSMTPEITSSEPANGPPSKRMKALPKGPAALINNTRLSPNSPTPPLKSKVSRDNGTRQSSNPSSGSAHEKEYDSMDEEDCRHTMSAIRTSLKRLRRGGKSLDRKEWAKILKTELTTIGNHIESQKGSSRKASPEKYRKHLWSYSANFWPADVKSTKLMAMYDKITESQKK

Protein translocase subunit SecA (Escherichia coli (strain K12)), sequence (P10408 whole entry): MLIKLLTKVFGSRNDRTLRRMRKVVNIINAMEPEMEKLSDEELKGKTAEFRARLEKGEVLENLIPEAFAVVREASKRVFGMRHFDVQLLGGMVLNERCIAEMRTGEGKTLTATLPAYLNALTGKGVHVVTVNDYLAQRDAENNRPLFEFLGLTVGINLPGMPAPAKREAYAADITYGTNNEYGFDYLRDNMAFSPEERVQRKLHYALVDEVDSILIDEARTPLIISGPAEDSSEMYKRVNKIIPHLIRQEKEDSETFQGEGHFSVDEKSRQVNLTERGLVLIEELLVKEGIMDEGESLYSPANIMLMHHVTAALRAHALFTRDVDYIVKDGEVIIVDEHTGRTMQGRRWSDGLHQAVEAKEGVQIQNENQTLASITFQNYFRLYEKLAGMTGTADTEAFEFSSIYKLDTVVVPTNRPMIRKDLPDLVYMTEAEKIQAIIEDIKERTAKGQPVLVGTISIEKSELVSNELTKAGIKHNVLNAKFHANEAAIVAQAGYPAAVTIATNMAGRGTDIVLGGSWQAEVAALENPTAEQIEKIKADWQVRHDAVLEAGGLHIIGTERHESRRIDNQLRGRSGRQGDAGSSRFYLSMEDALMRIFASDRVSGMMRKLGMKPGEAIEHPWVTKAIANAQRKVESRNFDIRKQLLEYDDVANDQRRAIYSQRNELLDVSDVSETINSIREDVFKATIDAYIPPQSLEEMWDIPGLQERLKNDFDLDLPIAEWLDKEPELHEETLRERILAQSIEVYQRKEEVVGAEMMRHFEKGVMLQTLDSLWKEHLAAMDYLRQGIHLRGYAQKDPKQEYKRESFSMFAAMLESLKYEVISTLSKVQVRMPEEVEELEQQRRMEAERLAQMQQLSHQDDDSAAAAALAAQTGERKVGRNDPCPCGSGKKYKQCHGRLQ

Consider `CCCc1nc(N2CCN(CC)CC2)c2c(n1)c(C)nn2CC`, for which the Percent Effect in assay [1] is -0.47%; in [2] it was 7.79%; in assay [3] it was 2.46%; in [4] it was 26.2%; in the assay on Trypanosoma cruzi it was 5.01%; in assay [5], -6.9%. Besides, the Percent Effect in assay [6] is 10.5%; in the assay filed under Homo sapiens, 10.3%; in [7], 7.53%; in assay [8], 16.1%; in assay [9], -5.13%.
With `CNc1nc2c(s1)C(c1cccc(F)c1F)CC(=O)N2` (stereo unspecified), the Percent Effect in assay [1] was -2.38%; in assay [2] it was 13.2%; in [3] it was -61.3%; in assay [4], -2.61%; with Trypanosoma cruzi, 0.876%; in assay [5], 4.73%. In addition, the Percent Effect in [6] was 18.9%; in the assay filed under Homo sapiens it was 7.67%; in assay [7], -11.7%; in assay [8] it was -13%; in assay [9], -8.74%.
On to `Cc1noc(C)c1C(=O)NCC(O)c1ccc(F)cc1F` (stereo unspecified), for which the Percent Effect in assay [1] was -3.08%; in assay [2], 0%; in assay [3] it was -4.32%; in assay [4] it was -2.42%; in the assay with Trypanosoma cruzi it was -3.06%; in assay [5], 1.66%. For the same molecule, the Percent Effect is 3.05% in assay [6]; 10.6% in the assay listed under Homo sapiens; -3.96% in assay [7]; -6.1% in assay [8]; 10.4% in assay [9].
Take `O=C([C@H]1CCCO1)N1CCCC2(CCN(Cc3ccncc3)C2=O)C1` (stereo partly specified): the Percent Effect in [1] is -1.19%; in [2], 10.4%; in [3], 3.88%; in [4] it was -8.92%; in the assay with Trypanosoma cruzi it was -7.79%; in [5] it was 7.1%. The Percent Effect in assay [6] was 11.3%; in the assay filed under Homo sapiens it was 31.4%; in assay [7] it was 3.17%; in [8], 6.41%; in assay [9], -8.64%.
With `CN1CCc2cc(C(CNS(=O)(=O)c3cccs3)N3CCCC3)ccc21` (stereo unspecified), the Percent Effect is -1.64% in assay [1]; 13% in assay [2]; 7.05% in assay [3]; -7.92% in assay [4]; -5.42% with Trypanosoma cruzi; -9.68% in assay [5]. Moreover, the Percent Effect was 8.88% in assay [6]; 12.5% in the assay filed under Homo sapiens; 0% in assay [7]; 8.97% in assay [8]; -8.44% in assay [9].
On to `CS(=O)(=O)N1CCC(C(=O)NC(Cc2ccsc2)c2ccccn2)CC1` (stereo unspecified), for which the Percent Effect in assay [1] was -4.27%; in assay [2], 6.76%; in assay [3] it was 8.49%; in assay [4] it was 4.61%; in the assay with Trypanosoma cruzi, 2.17%; in assay [5] it was 1.16%. Further, the Percent Effect in assay [6] is 4.84%; in the assay filed under Homo sapiens, 13.2%; in assay [7], 5.38%; in [8] it was 9.09%; in assay [9], -8.15%.
Take `Cc1cccc(CN2CCC3(CCCN(C(=O)NC4CC4)C3)C2=O)n1` (stereo unspecified): the Percent Effect in [1] is -0.773%; in assay [2] it was 10.4%; in assay [3], -9.14%; in assay [4], -16.1%; with Trypanosoma cruzi, -7.99%; in assay [5], 5.81%. In addition, the Percent Effect in assay [6] was 6.79%; in the assay filed under Homo sapiens, 11.4%; in assay [7], 1.06%; in assay [8] it was 1.28%; in assay [9], -9.83%.
As to `CC(NC(=O)N1CCC(n2cncn2)CC1)c1ccc(F)cc1F` (stereo unspecified), the Percent Effect in assay [1] is -3.51%; in assay [2], 12.7%; in [3] it was -2.69%; in assay [4], 7.75%; in the assay with Trypanosoma cruzi, -0.0944%; in [5] it was -1.14%. For the same molecule, the Percent Effect is 8.6% in assay [6]; 8.31% in the assay filed under Homo sapiens; 5.42% in assay [7]; 13.9% in assay [8]; -5.72% in assay [9].
With `Cc1cn(-c2ccccc2)nc1NS(=O)(=O)c1cc(C(=O)O)cs1`, the Percent Effect in [1] is -9.57%; in assay [2] it was -5.48%; in [3], -4.37%; in assay [4], 14.1%; in the assay with Trypanosoma cruzi, -2.15%; in assay [5], -0.455%. In addition, the Percent Effect is 11.9% in [6]; 6.83% in the assay filed under Homo sapiens; -8.6% in assay [7]; -12.5% in assay [8]; -5.44% in assay [9].
Turning to `Cc1cc(CN(C)C2CCCN(c3cccnn3)C2)on1` (stereo unspecified), the Percent Effect was -4.98% in [1]; -2.67% in assay [2]; -10.6% in [3]; -0.639% in [4]; 4.19% with Trypanosoma cruzi; 1.56% in [5]. In addition, the Percent Effect was 16.2% in assay [6]; -1.53% in the assay listed under Homo sapiens; 11.5% in assay [7]; 13.6% in [8]; -1.67% in [9].
Consider `CC(=O)NCC(=O)N1C[C@H](OCc2cccnc2)[C@H]2COC[C@H]21`, for which the Percent Effect in [1] was -4.16%; in assay [2], 2.7%; in assay [3], 1.91%; in [4], 2.9%; in the assay on Trypanosoma cruzi, -4.49%; in [5], 2.5%. Moreover, the Percent Effect in assay [6] was 12.3%; in the assay filed under Homo sapiens it was 5.47%; in assay [7], 4.95%; in assay [8], 6.1%; in [9] it was -2.54%.
